Values joined by “and” are separate entries in the source; they are usually repeats but may differ in a detail not shown here. Equal entries are not always repeated. The campaign covered roughly 5,500 compounds. About 2,000 (36%) were called active. Roughly 18% stayed inconclusive and do not appear here. No stated cut-off is given here; in the data, active means normalized growth mostly below about 0.91 (no sharp cut-off); inconclusive means no clear call, values can overlap the other calls; inactive means mostly above about 0.92. Some of the results follow.
Assay: chemical genetic growth profiling, strain panel (AID 1159580);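 further: tested at 20 µM; growth read once vehicle control cultures reached saturation at 30 °C; 1 = growth at the plate median or of vehicle wells; lower values mean less growth of the strain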
Details: S. cerevisiae deletion strains, growth OD
[1] = locus YHR030C, strain SLT2, hits give low values
[2] = locus YHR079C, strain IRE1, hits give low values
[3] = locus YJL095W, strain BCK1, hits give low values
[4] = locus YJR066W, strain TOR1, hits give low values
[5] = locus YLR113W, strain HOG1, hits give low values
[6] = locus YNL183C, strain NPR1, hits give low values
[7] = locus YOR231W, strain MKK1, hits give low values
[8] = locus YPL256C, strain CLN2, hits give low values

Measured: normalized growth

CC(C)=CCC/C(C)=C/COc1ccc2ccc(=O)oc2c1
inactive: locus YAL021C, strain ccr4, hits give low values 0.994 | locus YAL026C, strain drs2, hits give low values 0.999 | locus YAL030W, strain snc1, hits give low values 0.986 | locus YBL061C, strain skt5, hits give low values 0.985 | locus YBR009C, strain hhf1, hits give low values 0.976 | locus YBR023C, strain chs3, hits give low values 0.982 | locus YBR171W, strain sec66, hits give low values 0.981 | locus YBR231C, strain swc5, hits give low values 0.996 | locus YBR279W, strain paf1, hits give low values 0.99 | locus YCL011C, strain gbp2, hits give low values 0.978 | locus YCL016C, strain dcc1, hits give low values 0.988 | locus YCL061C, strain MRC1, hits give low values 1 | locus YCL069W, strain vba3, hits give low values 0.985 | locus YCR088W, strain abp1, hits give low values 0.99 | locus YDL005C, strain med2, hits give low values 1 | locus YDL040C, strain nat1, hits give low values 0.986 | locus YDR001C, strain nth1, hits give low values 0.993 | locus YDR069C, strain doa4, hits give low values 0.998 | locus YDR137W, strain rgp1, hits give low values 0.893 | locus YDR159W, strain sac3, hits give low values 1.01 | locus YDR195W, strain ref2 1.04 | locus YDR297W, strain sur2, hits give low values 0.984 | locus YDR334W, strain swr1, hits give low values 0.992 | locus YDR335W, strain msn5, hits give low values 1 | locus YDR392W, strain spt3, hits give low values 0.952 | locus YEL003W, strain gim4, hits give low values 0.997 | locus YEL037C, strain rad23, hits give low values 0.991 | locus YEL061C, strain CIN8 (second series), hits give low values 0.993 | locus YER015W, strain faa2, hits give low values 1 | locus YER016W, strain bim1, hits give low values 0.986 | locus YER111C, strain swi4, hits give low values 1 | locus YER155C, strain BEM2 (second series), hits give low values 0.999 | locus YFR010W, strain ubp6, hits give low values 1 | locus YGL167C, strain pmr1, hits give low values 0.985 | locus YGL173C, strain kem1, hits give low values 0.99 | locus YGL227W, strain vid30, hits give low values 0.992 | locus YGL240W, strain doc1, hits give low values 0.999 | locus YGL253W, strain hxk2, hits give low values 0.994 | locus YHR013C, strain ard1, hits give low values 0.971 | locus YHR027C, strain rpn1, hits give low values 0.998 | [1] 0.948 | [2] 0.969 | locus YHR142W, strain chs7, hits give low values 0.962 | locus YJL092W, strain hpr5, hits give low values 1 | locus YJL095W, strain BCK1 (second series), hits give low values 0.987 | [3] 0.937 | locus YJL115W, strain asf1, hits give low values 1 | locus YJL129C, strain trk1, hits give low values 0.911 | locus YJL154C, strain vps35, hits give low values 0.99 | locus YJL164C, strain tpk1, hits give low values 0.966 | locus YJL166W, strain qcr8, hits give low values 0.99 | locus YJL187C, strain SWE1, hits give low values 0.99 | [4] 0.932 | locus YKL160W, strain elf1, hits give low values 0.976 | locus YKR026C, strain gcn3, hits give low values 0.99 | locus YKR091W, strain srl3, hits give low values 0.985 | locus YLL001W, strain dnm1, hits give low values 1 | locus YLL026W, hits give low values 0.984 | locus YLL041C, strain sdh2, hits give low values 0.983 | locus YLR027C, strain aat2, hits give low values 0.974 | [5] 0.944 | locus YLR221C, strain rsa3, hits give low values 0.976 | locus YLR258W, strain gsy2, hits give low values 0.981 | locus YLR262C, strain YPT6 (second series), hits give low values 0.932 | locus YLR320W, strain mms22, hits give low values 0.974 | locus YLR342W, strain FKS1, hits give low values 0.97 | locus YLR357W, strain rsc2, hits give low values 1.01 | locus YLR370C, strain arc18, hits give low values 0.999 | locus YLR384C, strain iki3, hits give low values 0.992 | locus YML120C, strain ndi1, hits give low values 0.973 | locus YMR058W, strain fet3, hits give low values 1 | locus YMR125W, strain sto1, hits give low values 0.996 | locus YMR129W, hits give low values 0.993 | locus YMR205C, strain PFK2, hits give low values 0.96 | locus YMR231W, strain pep5, hits give low values 0.965 | locus YNL071W, strain lat1, hits give low values 0.965 | [6] 0.912 | locus YNL209W, strain ssb2, hits give low values 0.983 | locus YNL248C, strain rpa49, hits give low values 0.981 | locus YNL322C, strain KRE1 (second series), hits give low values 0.994 | locus YNR049C, strain mso1, hits give low values 0.996 | locus YOR001W, strain rrp6, hits give low values 0.989 | locus YOR070C, strain gyp1, hits give low values 0.983 | locus YOR080W, strain dia2, hits give low values 0.997 | locus YOR083W, strain WHI5, hits give low values 0.978 | locus YOR106W, strain vam3, hits give low values 0.933 | [7] 0.968 | locus YOR265W, strain rbl2, hits give low values 0.973 | locus YOR270C, strain vph1, hits give low values 0.896 | locus YOR290C, strain snf2, hits give low values 0.968 | locus YPL051W, strain arl3, hits give low values 0.987 | locus YPL078C, strain atp4, hits give low values 0.983 | locus YPL106C, strain sse1, hits give low values 1.01 | locus YPL240C, strain hsp82, hits give low values 0.992 | [8] 0.917

COc1cc2ccc(=O)oc2c(O)c1O
inactive: locus YBR021W, strain FUR4, hits give low values 1.03 | locus YBR229C, strain ROT2, hits give low values 0.957 | locus YCL029C, strain bik1, hits give low values 1.01 | locus YDL035C, strain GPR1, hits give low values 1.01 | locus YDL074C, strain BRE1, hits give low values 1.05 | locus YDL101C, strain DUN1, hits give low values 0.984 | locus YDL185W, strain tfp1, hits give low values 0.983 | locus YDL192W, strain arf1, hits give low values 1 | locus YDR101C, strain arx1, hits give low values 1.01 | locus YDR162C, strain NBP2, hits give low values 0.934 | locus YDR318W, strain mcm21, hits give low values 0.992 | locus YDR388W, hits give low values 1 | locus YDR502C, strain sam2, hits give low values 0.986 | locus YEL061C, strain CIN8, hits give low values 0.995 | locus YER110C, hits give low values 0.995 | locus YER155C, strain BEM2, hits give low values 1.03 | locus YER167W, strain BCK2, hits give low values 1.01 | locus YGL078C, strain dbp3, hits give low values 1.01 | locus YGL086W, strain mad1, hits give low values 1.04 | locus YGL248W, strain PDE1, hits give low values 0.979 | locus YGR078C, strain PAC10, hits give low values 0.98 | locus YGR135W, strain pre9, hits give low values 0.966 | locus YGR252W, strain gcn5, hits give low values 0.959 | [1] 1.01 and 1.04 | locus YHR079C, strain IRE1 (second series), hits give low values 0.996 | [2] 1.03 | locus YHR094C, strain hxt1, hits give low values 0.987 | locus YHR129C, strain ARP1, hits give low values 0.995 | locus YHR200W, strain rpn10, hits give low values 0.988 | locus YIL066C, strain RNR3, hits give low values 0.996 | locus YIL073C, strain SPO22, hits give low values 0.997 | locus YIL125W, strain kgd1, hits give low values 1 | locus YIR030C, strain dcg1, hits give low values 1 | [3] 0.956 and 1.01 | locus YJL134W, strain LCB3, hits give low values 1 | locus YJL168C, strain set2, hits give low values 0.992 | locus YJL187C, strain SWE1 (second series), hits give low values 0.991 | locus YJR043C, strain POL32, hits give low values 1.01 | [4] 0.978 | locus YJR075W, strain HOC1, hits give low values 1.01 | locus YKL068W, hits give low values 0.982 | locus YKL085W, strain MDH1 (second series), hits give low values 1 | locus YKL085W, strain MDH1, hits give low values 1 | locus YKR001C, strain vps1, hits give low values 1 | locus YLR039C, strain RIC1, hits give low values 1 | locus YLR058C, strain SHM2, hits give low values 1 | locus YLR102C, strain apc9, hits give low values 1 | [5] 0.984 | locus YLR262C, strain YPT6, hits give low values 0.955 | locus YLR268W, strain sec22, hits give low values 1.03 | locus YLR330W, strain CHS5, hits give low values 1 | locus YLR342W, strain FKS1 (second series), hits give low values 1.06 | locus YLR371W, strain rom2, hits give low values 0.981 | locus YLR418C, strain cdc73, hits give low values 0.971 | locus YML016C, strain PPZ1, hits give low values 0.996 | locus YML032C, strain rad52, hits give low values 1.01 | locus YML124C, strain tub3, hits give low values 0.997 | locus YMR078C, strain ctf18, hits give low values 0.991 | locus YMR223W, strain ubp8, hits give low values 1.01 | locus YMR307W, strain GAS1, hits give low values 1.05 | locus YNL067W, strain RPL9B, hits give low values 0.983 | locus YNL128W, strain TEP1, hits give low values 0.96 | [6] 0.976 | locus YNL233W, strain BNI4, hits give low values 1 | locus YNL250W, strain rad50, hits give low values 1 | locus YNL271C, strain bni1, hits give low values 1 | locus YNL298W, strain CLA4, hits give low values 0.997 | locus YNL307C, strain MCK1, hits give low values 1.01 | locus YNL322C, strain KRE1, hits give low values 0.99 | locus YNR052C, strain pop2, hits give low values 0.993 | locus YOL006C, strain TOP1, hits give low values 1.11 | locus YOL012C, strain htz1 0.802 | locus YOL147C, strain pex11, hits give low values 1.01 | locus YOR061W, strain CKA2, hits give low values 0.988 | locus YOR069W, strain VPS5, hits give low values 1.01 | locus YOR136W, strain idh2, hits give low values 1.01 | locus YOR144C, strain elg1, hits give low values 0.994 | locus YOR184W, strain ser1, hits give low values 0.983 | [7] 1.01 | locus YOR316C, strain cot1, hits give low values 0.997 | [8] 1.03 | locus YPR119W, strain clb2, hits give low values 0.991 | locus YPR141C, strain kar3, hits give low values 0.997 | locus YPR163C, strain tif3, hits give low values 0.985 | locus YPR167C, strain met16, hits give low values 0.994 | strain wtn01, hits give low values 1.03
active: locus YKL009W, strain mrt4, hits give low values 1.13 [resistant]

Source: PubChem BioAssay AID1159580 (chemical genetic matrix, 2015)
